Laboratory results published in PubChem BioAssay (NCATS).
Records with an inconclusive call do not appear. Entries that show only a call come without a potency. Activity calls are given as the source filed them. Calls come from the whole dose curve; as a rule, active = well fitted inhibition curve with a large enough effect; inconclusive = small, poorly fitted or top-dose-only effect; inactive = flat fitted curve, though single readings scatter.

Tests used:
Test in all cases: qHTS profiling for inhibitors of Plasmodium falciparum proliferation (AID 504749); note: nearly all actives have a fitted effect of over 60% in size
Conditions in all cases: P. falciparum in erythrocytes, SYBR Green DNA, 72 h; series mostly up to 28.7 µM
C2A = tested on: C2A
Procedure, shortened: (§1)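 In a 72 h erythrocytic culture (37 C, humidified, 5% CO2) at 2.5% hematocrit and 0.3% starting parasitemia, compounds were tested; SYBR Green I in detergent lysis buffer stained parasite DNA overnight.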

CP185 = tested on: CP185
Procedure, shortened: as §1

CP192 = tested on: CP192
Procedure, shortened: as §1

CP194 = tested on: CP194
Procedure, shortened: as §1

CP201 = tested on: CP201
Procedure, shortened: as §1

CP237 = tested on: CP237
Procedure, shortened: as §1

CP238 = tested on: CP238
Procedure, shortened: as §1

CP247 = tested on: CP247
Procedure, shortened: as §1

CP262 = tested on: CP262
Procedure, shortened: as §1

CP266 = tested on: CP266
Procedure, shortened: as §1

CP268 = tested on: CP268
Procedure, shortened: as §1

CP269 = tested on: CP269
Procedure, shortened: as §1

CP305 = tested on: CP305
Procedure, shortened: as §1

CP325 = tested on: CP325
Procedure, shortened: as §1

CP329 = tested on: CP329
Procedure, shortened: as §1

P94_40 = tested on: P94_40
Procedure, shortened: as §1

PAD = tested on: PAD
Procedure, shortened: as §1

PC49 = tested on: PC49
Procedure, shortened: as §1

SC27B = tested on: SC27B
Procedure, shortened: as §1

TAB109 = tested on: TAB109
Procedure, shortened: as §1
Potency is the fitted concentration of half-maximal effect.

Cc1c(C(=O)O)c(O)cc2c1C(=O)c1c(O)c([C@H]3O[C@H](CO)[C@@H](O)[C@H](O)[C@H]3O)c(O)c(O)c1C2=O
Potency (C2A): inactive | Potency (CP185): inactive | Potency (CP192): inactive | Potency (CP194): inactive | Potency (CP201): inactive | Potency (CP237): inactive | Potency (CP238): inactive | Potency (CP247): inactive | Potency (CP262): inactive | Potency (CP266): inactive | Potency (CP268): inactive | Potency (CP269): inactive | Potency (CP305): inactive | Potency (CP325): inactive | Potency (CP329): inactive | Potency (P94_40): inactive | Potency (PAD): inactive | Potency (PC49): inactive | Potency (SC27B): inactive | Potency (TAB109): inactive

NS(=O)(=O)c1cc2c(cc1Cl)N[C@H](Cc1ccccc1)NS2(=O)=O
Potency (C2A): inactive | Potency (CP185): inactive | Potency (CP192): inactive | Potency (CP194): inactive | Potency (CP201): inactive | Potency (CP237): inactive | Potency (CP238): inactive | Potency (CP247): inactive | Potency (CP262): inactive | Potency (CP266): inactive | Potency (CP268): inactive | Potency (CP269): inactive | Potency (CP305): inactive | Potency (CP325): inactive | Potency (CP329): inactive | Potency (P94_40): inactive | Potency (PAD): inactive | Potency (PC49): inactive | Potency (SC27B): inactive | Potency (TAB109): inactive

CC(C)(C)NC[C@@H](O)c1ccc(O)c(CO)n1
Potency (C2A): inactive | Potency (CP185): inactive | Potency (CP192): inactive | Potency (CP194): inactive | Potency (CP201): inactive | Potency (CP237): inactive | Potency (CP238): inactive | Potency (CP247): inactive | Potency (CP262): inactive | Potency (CP266): inactive | Potency (CP268): inactive | Potency (CP269): inactive | Potency (CP305): inactive | Potency (CP325): inactive | Potency (CP329): inactive | Potency (P94_40): inactive | Potency (PAD): inactive | Potency (PC49): inactive | Potency (SC27B): inactive | Potency (TAB109): inactive

CN(C)[C@H]1C(=O)C(C(=O)NCN2CCCC2)=C(O)[C@]2(O)C(=O)C3=C(O)c4c(O)cccc4[C@](C)(O)[C@H]3C[C@H]12
Potency (C2A): inactive | Potency (CP185): inactive | Potency (CP192): inactive | Potency (CP194): inactive | Potency (CP201): inactive | Potency (CP237): inactive | Potency (CP238): inactive | Potency (CP247): inactive | Potency (CP262): inactive | Potency (CP266): inactive | Potency (CP268): inactive | Potency (CP269): inactive | Potency (CP305): inactive | Potency (CP325): inactive | Potency (CP329): inactive | Potency (P94_40): inactive | Potency (PAD): inactive | Potency (PC49): inactive | Potency (SC27B): inactive | Potency (TAB109): inactive

Cc1cn([C@H]2C[C@H](N=[N+]=[N-])[C@H](CO)O2)c(=O)[nH]c1=O
Potency (C2A): inactive | Potency (CP185): inactive | Potency (CP192): inactive | Potency (CP194): inactive | Potency (CP201): inactive | Potency (CP237): inactive | Potency (CP238): inactive | Potency (CP247): inactive | Potency (CP262): inactive | Potency (CP266): inactive | Potency (CP268): inactive | Potency (CP269): inactive | Potency (CP305): inactive | Potency (CP325): inactive | Potency (CP329): inactive | Potency (P94_40): inactive | Potency (PAD): inactive | Potency (PC49): inactive | Potency (SC27B): inactive | Potency (TAB109): inactive

O=C(O)[C@@H](S)[C@H](S)C(=O)O
Potency (C2A): 7.08 µM (active) | Potency (CP185): 11.2 µM (active) | Potency (CP192): 12 µM (active) | Potency (CP194): 15.1 µM (active) | Potency (CP201): 12 µM (active) | Potency (CP237): 7.08 µM (active) | Potency (CP238): 12.6 µM (active) | Potency (CP247): 7.94 µM (active) | Potency (CP262): 6.75 µM (active) | Potency (CP266): 9.53 µM (active) | Potency (CP268): 13.5 µM (active) | Potency (CP269): 6.75 µM (active) | Potency (CP305): 7.57 µM (active) | Potency (CP325): 9.53 µM (active) | Potency (CP329): 10.7 µM (active) | Potency (P94_40): 4.47 µM (active) | Potency (PAD): 8.91 µM (active) | Potency (PC49): 11.2 µM (active) | Potency (SC27B): 11.2 µM (active) | Potency (TAB109): 5.62 µM (active)

C[C@]12CC[C@H]3c4ccc(O)cc4CC[C@@H]3[C@H]1CC[C@@H]2OC(=O)CCC1CCCC1
Potency (C2A): inactive | Potency (CP185): inactive | Potency (CP192): inactive | Potency (CP194): inactive | Potency (CP201): inactive | Potency (CP237): 8.91 µM (active) | Potency (CP238): inactive | Potency (CP247): inactive | Potency (CP262): inactive | Potency (CP266): inactive | Potency (CP268): inactive | Potency (CP269): inactive | Potency (CP305): inactive | Potency (CP325): inactive | Potency (CP329): inactive | Potency (P94_40): inactive | Potency (PAD): 10 µM (active) | Potency (PC49): inactive | Potency (SC27B): inactive | Potency (TAB109): inactive
